{
  "source": "PubChem BioAssay (NCATS)",
  "note": "Several values for one entry are separate records, joined by “and”; a condition that tells them apart may be missing. Equal entries are not always repeated. Records with an inconclusive call do not appear. Unmarked numbers belong to inactive results. Activity calls are given as the source filed them. The call rests on the fitted dose curve; in most records, active means well fitted activation curve with a large enough effect; inconclusive means small, poorly fitted or top-dose-only effect; inactive means flat fitted curve, though single readings scatter. Potency means the concentration at half of the fitted maximal effect.",
  "data": [
    {"assay": "qHTS assay for environmental chemicals that activate the Aryl hydrocarbon Receptor (AhR) signaling pathway (AID 651777); further: nearly all actives have a fitted effect of over 15% in size; on activation: % of control where 0% means no effect", "conditions": "1A2-DRE human hepatoma cells, luciferase, 24 h; activation: active compounds read high", "description": "National Center for Advancing Translational Sciences [NCATS]\nNIH Chemical Genomics Center [NCGC]\nU.S. Environmental Protection Agency [EPA]\nNational Institutes of Environmental Health Sciences [NIEHS]\nNational Toxicology Program [NTP]\nThe Aryl hydrocarbon Receptor (AhR) plays a critical role in the development of cancer or neoplasm and its formation is most likely due to genetic mutations and the influence of environment. Exposure to environmental pollutants such as polycyclic aromatic hydrocarbons (PAH), their halogenated derivatives and heterocyclic amines causes the induction of phase I and II enzymes. The transcriptional activation of CYP1A2 is directly regulated by AhR.\nA cell based assay (1A2-DRE cells, developed by Puracyp, Inc., CA) was used to assess the activation of AhR. Human hepatoma cells were stably transfected with the dioxin response element (DRE) and CYP1A2 promoter fused to a luciferase gene. Increased luciferase activity can be used to identify the compounds that cause the induction of CYP1A2 and AhR activation.\n1,200 cells in 5 uL/well were dispensed into white wall/solid bottom 1536-well plates using a Multidrop Combi (Thermo Scientific) dispenser. Following transfer of 23 nL compound or DMSO vehicle by a pin tool, the plates were incubated 24 hr at 37 C and 5% CO2. 5 ul One-Glo (Promega) was then added to each well and following 30 min incubation at room temperature, luciferase activity was quantified on a ViewLux CCD-based plate reader.", "values": [
      {"smiles": "CCCOc1nn(C(=O)NS(=O)(=O)c2ccccc2C(=O)OC)c(=O)n1C", "activation": "0.148%"},
      {"smiles": "CNC(=O)N(C)c1nc2ccccc2s1", "Potency": "44.7 µM (active)"},
      {"smiles": "CCOP(=O)(NC(C)C)Oc1ccc(S(C)(=O)=O)c(C)c1", "note": "(stereo not given)", "activation": "1.16%"},
      {"smiles": "Nc1ccc([N+](=O)[O-])cc1Cl", "activation": "3.47%"},
      {"smiles": "O=C(O)COc1ccc(Cl)cc1", "activation": "1.68%"},
      {"smiles": "C=CC(=O)OCCCCCC(C)C", "activation": "-0.0847%"},
      {"smiles": "C=CC(=O)OCC(CC)(COC(=O)C=C)COC(=O)C=C", "activation": "9.7%"},
      {"smiles": "Clc1ccccc1-c1nnc(-c2ccccc2Cl)nn1", "activation": "9.84%"},
      {"smiles": "C#CC(C)(C)NC(=O)c1cc(Cl)cc(Cl)c1", "activation": "-1.14%"},
      {"smiles": "Nc1nc(N)nc(N)n1", "activation": "-1.1%"},
      {"smiles": "CCC(CC)Nc1c([N+](=O)[O-])cc(C)c(C)c1[N+](=O)[O-]", "activation": "4.64%"},
      {"smiles": "O=[N+]([O-])c1ccc(Cl)c([N+](=O)[O-])c1", "activation": "-11.5%"},
      {"smiles": "CC/C(=N\\OC/C=C/Cl)C1=C(O)CC(C2CCOCC2)CC1=O", "note": "(stereo not given)", "activation": "0.936%"},
      {"smiles": "CCN(CC)C(=O)SCc1ccc(Cl)cc1", "activation": "2.07%"},
      {"smiles": "Clc1ccc([C@@]2(Cn3cncn3)C[C@H](Br)CO2)c(Cl)c1", "activation": "1.22%"},
      {"smiles": "Cc1cc(Cl)ccc1O[C@H](C)C(=O)O", "activation": "-2.24%"},
      {"smiles": "CCC[CH2][Sn]1([CH2]CCC)[O]C(=O)C=CC(=O)[O]1", "activation": "8.65%"},
      {"smiles": "CCOC(=O)COc1cc(-c2nn(C)c(OC(F)F)c2Cl)c(F)cc1Cl", "Potency": "44.7 µM (active)"},
      {"smiles": "CCOP(=O)(OCC)Oc1nc(Cl)c(Cl)cc1Cl", "activation": "3.16%"},
      {"smiles": "CCOP(=S)(NC(C)C)Oc1ccccc1C(=O)OC(C)C", "note": "(stereo not given)", "activation": "4.48%"},
      {"smiles": "CC1(C)[C@H](C=C(Cl)Cl)[C@H]1C(=O)O[C@H](C#N)c1ccc(F)c(Oc2ccccc2)c1", "activation": "1.36% and 3.44%"},
      {"smiles": "CCCCOCCOC(C)=O", "activation": "0.977%"},
      {"smiles": "CCCCNC(=O)OCC#CI", "activation": "-10.9%"},
      {"smiles": "CNC(=O)O/N=C(\\SC)C(=O)N(C)C", "activation": "-0.668%"},
      {"smiles": "CS(=O)(=O)NC(=O)c1cc(Oc2ccc(C(F)(F)F)cc2Cl)ccc1[N+](=O)[O-]", "activation": "0.872%"},
      {"smiles": "C=C(C)C(=O)OCC(CC)CCCC", "note": "(stereo not given)", "activation": "1.05%"},
      {"smiles": "CCOP(=O)(OCC)OC(Cl)C(Cl)(Cl)Cl", "note": "(stereo not given)", "activation": "2.83%"},
      {"smiles": "CCC(C)(C)c1ccc(O)c(C(C)(C)CC)c1", "activation": "-1.01%"},
      {"smiles": "CCNc1nc(NC(C)C)nc(OC)n1", "activation": "0.686%"},
      {"smiles": "Cc1ccc(O)cc1C", "activation": "0.215%"},
      {"smiles": "C[C@H]1[C@H](c2ccc(Cl)cc2)SC(=O)N1C(=O)NC1CCCCC1", "activation": "6.81%"},
      {"smiles": "COC(=O)C(C)Oc1ccc(Oc2ccc(Cl)cc2Cl)cc1", "note": "(stereo not given)", "activation": "-0.824%"},
      {"smiles": "Cc1nn(-c2cc(NS(C)(=O)=O)c(Cl)cc2Cl)c(=O)n1C(F)F", "activation": "-2.63%"},
      {"smiles": "CCC(C)c1cc([N+](=O)[O-])cc([N+](=O)[O-])c1O", "note": "(stereo not given)", "activation": "6.77%"},
      {"smiles": "CCCCN(CC)C(=O)SCCC", "activation": "0.496%"},
      {"smiles": "CC(Oc1ccc(Cl)cc1Cl)C(=O)O", "note": "(stereo not given)", "activation": "-1.09%"},
      {"smiles": "CCNc1nc(NC(C)C)nc(SC)n1", "activation": "0.555%"},
      {"smiles": "CNC(=O)Oc1cccc(N=CN(C)C)c1", "activation": "0.739%"},
      {"smiles": "O=C(O)c1nc(Cl)ccc1Cl", "activation": "0.739% and -2.14%"},
      {"smiles": "CCOP(=O)(OCC)Oc1ccc([N+](=O)[O-])cc1", "activation": "0.386%"}
    ]}
  ]
}
